# PubChem BioAssay (NCI)
# This is part of a sample that, as a whole, favours compounds with a hit. Of some 83,000 tested, about 20% had one in any assay.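 Results are percent growth after 48 hours of single-concentration exposure. 100 means growth as in untreated cells, lower positive values show inhibition; negative values down to -100 show cell death.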 Values without a mark were called inactive. The source made the active and inactive calls. Rule for the calls: active = growth percent below 10; inactive = the rest.
# System: HL-60(TB) leukemia
# Assay: NCI-60 one-dose screen, 48 h (100 = growth as untreated, 0 = no growth, -100 = all killed)
# Conditions: 10 µM unless noted
row,Structure (SMILES),growth
1,N#CC(I)CS(=O)(=O)c1ccccc1 (centres undefined),99%
2,CCOc1ccc2nc(C)cc(Nc3ccc(Br)cc3)c2c1,107%
3,OCc1cnc2ccccc2c1NC1CCCCCC1,88.5%
4,Cc1ccc(-n2c(C)nn3c(=O)c4c5c(sc4nc23)CN(C)CC5)cc1,96.7%
5,CC(C)[C@]12O[C@H]1[C@@H]1O[C@]13[C@]1(O[C@H]1C[C@H]1C4=C(CC[C@@]13C)C(=O)OC4)[C@@H]2OC(=O)CN(C)C,-24.3% (active)
6,CCCCCCCCCCCCNC(=O)N[C@H](C(=O)N[C@H]1/C=C/OCCNC(=O)/C=C/[C@H](C(C)C)NC1=O)C(C)C,93.8%
7,CC1CC(C)/C(=N/NC(N)=O)C(C(O)CC2CCC(=O)NC2=O)C1 (centres undefined),40.1%
8,CO[C@H]1CC(=O)n2c3ccccc3c3c4c(c5c6ccccc6n1c5c32)C(=O)NC4=O,96.9%
9,CCc1ccc(-c2cn3ccnc3c(-c3ccc4ncn(Cc5ccccc5)c4c3)n2)cc1,60.4%
10,O=C(c1ccccc1)c1ccco1,86.1%
11,Cc1ccc(S(=O)(=O)NC(CCC(=O)Nc2ccccc2)C(=O)Nc2ccccc2)cc1 (centres undefined),-2.4% (active)
12,O=C(CN1CCOCC1)Nc1ccc2ncnc(Nc3ccc(OCc4cccc(F)c4)c(Cl)c3)c2c1,75.2%
13,Cc1cc(NCCCNc2ccnc3cc(Cl)ccc23)nc(Nc2ccc(C(=O)N3CCCCC3)cc2)n1,-63.2% (active)
14,CC(=O)N1N=C(c2ccc(-n3ccc(C(F)(F)F)n3)c(F)c2)CC1c1ccc[nH]1 (centres undefined),98.8%
